# Where two headings read alike, the source gives them in different places.
# What was measured:
# Design in all cases: species or system human, MV4-11 + K-562 + COLO205 + SK-N-BE2 + OVCAR-8
# BMP2K = details: read-out: apparent Kd; compound concentrations:100 nM and 1000 nM (sheet 'Samples'); n = 1
# CDC42BPA = details: read-out: apparent Kd, n = 1
# CDC42BPB = details: read-out: apparent Kd, n = 1
# CDC42BPG = details: read-out: apparent Kd, n = 1
# PKN1 = details: read-out: apparent Kd, n = 1
# PKN2 = details: read-out: apparent Kd, n = 1
# PRKACA = details: read-out: apparent Kd; compound concentrations:100 nM and 1000 nM (sheet 'Samples'); n = 1
# PRKACB = details: read-out: apparent Kd; compound concentrations:100 nM and 1000 nM (sheet 'Samples'); n = 1
# PRKG1 = details: read-out: apparent Kd; compound concentrations:100 nM and 1000 nM (sheet 'Samples'); n = 1
# PRKX = details: read-out: apparent Kd; compound concentrations:100 nM and 1000 nM (sheet 'Samples'); n = 1
# ROCK1 = details: read-out: apparent Kd, n = 1
# ROCK2 = details: read-out: apparent Kd, n = 1
# RPS6KB1 = details: read-out: apparent Kd, n = 1
# FLT4 = details: read-out: apparent Kd; compound concentrations: 100 nM and 1000 nM (sheet 'Samples'), CATDS: 0.57222186491760196; n = 1
# PLK1 = details: read-out: apparent Kd; compound concentrations: 100 nM and 1000 nM (sheet 'Samples'), CATDS: 0.18184890704530299; n = 1
# RIPK2 = details: read-out: apparent Kd, compound concentrations: 100 nM and 1000 nM (sheet 'Samples'), n = 1
# CIT = details: read-out: apparent Kd; compound concentrations: 100 nM and 1000 nM (sheet 'Samples'), CATDS: 4.1257824798939802E-2; n = 1
# GSK3A = details: read-out: apparent Kd; compound concentrations: 100 nM and 1000 nM (sheet 'Samples'), CATDS: 6.6590939053141299E-2; n = 1
# GSK3B = details: read-out: apparent Kd; compound concentrations: 100 nM and 1000 nM (sheet 'Samples'), CATDS: 5.7473079866645002E-2; n = 1
# LATS1 = details: read-out: apparent Kd; compound concentrations: 100 nM and 1000 nM (sheet 'Samples'), CATDS: 9.7617752181751005E-2; n = 1
# MELK = details: read-out: apparent Kd; compound concentrations: 100 nM and 1000 nM (sheet 'Samples'), CATDS: 3.9798752380349897E-2; n = 1
# PIM2 = details: read-out: apparent Kd; compound concentrations: 100 nM and 1000 nM (sheet 'Samples'), CATDS: 3.9305369436655899E-2; n = 1
# PKN3 = details: read-out: apparent Kd; compound concentrations: 100 nM and 1000 nM (sheet 'Samples'), CATDS: 7.5123616152450098E-2; n = 1
# PRKCD = details: read-out: apparent Kd; compound concentrations: 100 nM and 1000 nM (sheet 'Samples'), CATDS: 4.7600533204707897E-2; n = 1
# PRKCI = details: read-out: apparent Kd; compound concentrations: 100 nM and 1000 nM (sheet 'Samples'), CATDS: 3.9274053765020099E-2; n = 1
# CAMK2B = details: read-out: apparent Kd; compound concentrations: 100 nM and 1000 nM (sheet 'Samples'), CATDS: 8.8630985713884503E-2; n = 1
# FLT3 = details: read-out: apparent Kd; compound concentrations: 100 nM and 1000 nM (sheet 'Samples'), CATDS: 7.5963882735203103E-2; n = 1
# FYN = details: read-out: apparent Kd; compound concentrations: 100 nM and 1000 nM (sheet 'Samples'), CATDS: 6.1091429900981202E-2; n = 1
# HCK = details: read-out: apparent Kd; compound concentrations: 100 nM and 1000 nM (sheet 'Samples'), CATDS: 0.204546800943642; n = 1
# LCK = details: read-out: apparent Kd; compound concentrations: 100 nM and 1000 nM (sheet 'Samples'), CATDS: 6.2891353750110596E-2; n = 1
# LYN = details: read-out: apparent Kd; compound concentrations: 100 nM and 1000 nM (sheet 'Samples'), CATDS: 6.1198388947790797E-2; n = 1
# MAP2K5 = details: read-out: apparent Kd; compound concentrations: 100 nM and 1000 nM (sheet 'Samples'), CATDS: 0.12646942491879101; n = 1
# MAPK14 = details: read-out: apparent Kd; compound concentrations: 100 nM and 1000 nM (sheet 'Samples'), CATDS: 5.4651958851346001E-2; n = 1
# PTK6 = details: read-out: apparent Kd; compound concentrations: 100 nM and 1000 nM (sheet 'Samples'), CATDS: 6.47566338134071E-2; n = 1
# RIPK3 = details: read-out: apparent Kd; compound concentrations: 100 nM and 1000 nM (sheet 'Samples'), CATDS: 6.7046149691073503E-2; n = 1
# SRC = details: read-out: apparent Kd; compound concentrations: 100 nM and 1000 nM (sheet 'Samples'), CATDS: 7.0333029214927095E-2; n = 1
# YES1 = details: read-out: apparent Kd; compound concentrations: 100 nM and 1000 nM (sheet 'Samples'), CATDS: 8.7589956864903007E-2; n = 1
# [1] = compound concentrations:100 nM and 1000 nM (sheet 'Samples')
smiles,measurement,setting,value
Cl.Cl.NC[C@H](CC1CCCCC1)NC(=O)c1cc(Br)c(-c2ccnc3[nH]ccc23)s1.NC[C@H](CC1CCCCC1)NC(=O)c1cc(Br)c(-c2ccnc3[nH]ccc23)s1 [GSK1581427A],potency estimated from few doses,BMP2K,106 nM
same,potency estimated from few doses,CDC42BPA; [1],119 nM
same,potency estimated from few doses,CDC42BPB; [1],45.2 nM
same,potency estimated from few doses,CDC42BPG; [1],13.7 nM
same,potency estimated from few doses,PKN1; [1],1690 nM
same,potency estimated from few doses,PKN2; [1],2310 nM
same,potency estimated from few doses,PRKACA,20.9 nM
same,potency estimated from few doses,PRKACB,40.2 nM
same,potency estimated from few doses,PRKG1,10.8 nM
same,potency estimated from few doses,PRKX,513 nM
same,potency estimated from few doses,ROCK1; [1],53.6 nM
same,potency estimated from few doses,ROCK2; [1],51.1 nM
same,potency estimated from few doses,RPS6KB1; [1],481 nM
COc1cc2nccc(Nc3ccc(OCc4ccc(NC(C)=O)cc4)cc3)c2cc1OC.Cl [GW440135A],potency estimated from few doses,"CDC42BPG; compound concentrations: 100 nM and 1000 nM (sheet 'Samples'), CATDS: 0.22924434609497199",1070 nM
same,potency estimated from few doses,FLT4,185 nM
same,potency estimated from few doses,PLK1,2130 nM
same,potency estimated from few doses,RIPK2; CATDS: 0.227728306624736,1090 nM
NCc1ccc(-n2c(-c3nonc3N)nc3cnccc32)cc1 [SB-750140],potency estimated from few doses,"CDC42BPA; compound concentrations: 100 nM and 1000 nM (sheet 'Samples'), CATDS: 5.2351316008414299E-2",660 nM
same,potency estimated from few doses,"CDC42BPB; compound concentrations: 100 nM and 1000 nM (sheet 'Samples'), CATDS: 8.8336954775193793E-2",173 nM
same,potency estimated from few doses,"CDC42BPG; compound concentrations: 100 nM and 1000 nM (sheet 'Samples'), CATDS: 4.2033135949813498E-2",1420 nM
same,potency estimated from few doses,CIT,1530 nM
same,potency estimated from few doses,GSK3A,339 nM
same,potency estimated from few doses,GSK3B,502 nM
same,potency estimated from few doses,LATS1,139 nM
same,potency estimated from few doses,MELK,1800 nM
same,potency estimated from few doses,PIM2,1910 nM
same,potency estimated from few doses,"PKN1; compound concentrations: 100 nM and 1000 nM (sheet 'Samples'), CATDS: 5.10787631229489E-2",712 nM
same,potency estimated from few doses,"PKN2; compound concentrations: 100 nM and 1000 nM (sheet 'Samples'), CATDS: 0.10529576550344701",118 nM
same,potency estimated from few doses,PKN3,252 nM
same,potency estimated from few doses,PRKCD,895 nM
same,potency estimated from few doses,PRKCI,1910 nM
same,potency estimated from few doses,"ROCK1; compound concentrations: 100 nM and 1000 nM (sheet 'Samples'), CATDS: 0.30602984254096799",16.3 nM
same,potency estimated from few doses,"ROCK2; compound concentrations: 100 nM and 1000 nM (sheet 'Samples'), CATDS: 0.35552561268284599",12.9 nM
same,potency estimated from few doses,"RPS6KB1; compound concentrations: 100 nM and 1000 nM (sheet 'Samples'), CATDS: 4.4674945957763799E-2",1120 nM
c1ccc(Oc2ccc(Nc3ccnc4cc(-c5ccc(CNCCN6CCOCC6)o5)ccc34)cc2)nc1 [GW567145X],potency estimated from few doses,CAMK2B,448 nM
same,potency estimated from few doses,FLT3,620 nM
same,potency estimated from few doses,FYN,1080 nM
same,potency estimated from few doses,HCK,118 nM
same,potency estimated from few doses,LCK,994 nM
same,potency estimated from few doses,LYN,1080 nM
same,potency estimated from few doses,MAP2K5,239 nM
same,potency estimated from few doses,MAPK14,1550 nM
same,potency estimated from few doses,PTK6,917 nM
same,potency estimated from few doses,RIPK2; CATDS: 0.112898428987699,288 nM
same,potency estimated from few doses,RIPK3,837 nM
same,potency estimated from few doses,SRC,742 nM
same,potency estimated from few doses,YES1,459 nM
